This is an account of results in PubChem BioAssay (NCATS).

The nature of this assay: P-glycoprotein substrates identified in KB-8-5-11 adenocarcinoma cell line, qHTS therapeutic library screen (AID 1346987). Also: nearly all actives have a fitted effect of over 65% in size. As to activity change, negative = cytotoxicity: series mostly up to about 44 µM. Summed up: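 Human cervical adenocarcinoma KB-8-5-11 cells, selected in colchicine to over-express P-gp and assayed without it, were exposed for 72 h to titrated compounds. An ATP-based luminescent viability signal gave AC50.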

The structures appear in SMILES notation. Results filed as inconclusive are left out. Where a call stands in place of a potency, no number is given. The source made the active and inactive calls. Calls follow the shape of the dose curve; as a rule, active = well fitted inhibition curve with a large enough effect; inconclusive = small, poorly fitted or top-dose-only effect; inactive = flat fitted curve, though single readings scatter. Where a SMILES comes first, the peptide text is derived from it. The star is where a group is joined. βNA = c1ccc2cc(N*)ccc2c1; Cbz = O=C(OCc1ccccc1)*

On to `CC(NC(=O)CC(=O)O)C(=O)Nc1ccccc1C(N)=O` (centres undefined), for which the Potency entry is “inactive”.

As to `O=C(/C=C/c1ccc(O)c(O)c1)O[C@@H]1[C@@H](O)[C@H](OC2CCCCC2O)O[C@H](CO)[C@H]1O` (some centres undefined), the Potency entry was “inactive”.

For `C=C1CC[C@@H]2[C@](C)(CO)[C@H](O[C@@H]3O[C@H](CO)[C@@H](O)[C@H](O)[C@H]3O)CC[C@@]2(C)[C@@H]1C/C=C1/C(=O)OC[C@H]1O`, the Potency result is “inactive”.

As for `CC(=O)OC(C)(C)/C=C/C(=O)[C@](C)(O)C1[C@H](O)C[C@@]2(C)[C@@H]3CC=C4[C@@H](C[C@H](O[C@@H]5O[C@H](CO)[C@@H](O)[C@H](O)[C@H]5O)C(=O)C4(C)C)[C@]3(C)C(=O)C[C@]12C` (some centres undefined), the Potency result is “inactive”.

On to `CC(C)CC(NC(=O)OCc1ccccc1)C(=O)NC(CC(C)C)C(=O)NC(CCC(=O)O)C(=O)Nc1ccc2ccccc2c1` (stereo not drawn) (Cbz-Leu-Leu-Glu-βNA; configuration not given here), for which the Potency entry is “inactive”.

`CC1CC2OCC3(O)CCC(O)C(C14CC(c1ccoc1)OC4=O)C23CO` (centres undefined): the Potency result is “inactive”.

For `COc1cc([C@@H](O[C@@H]2O[C@H](CO)[C@@H](O)[C@H](O)[C@H]2O)[C@@H]2CO[C@H](c3ccc(O)c(OC)c3)[C@H]2CO)ccc1O`, the Potency result was “inactive”.

On to `C[C@@H]1O[C@@H](O[C@H]2[C@H](O[C@H]3[C@H](O[C@H]4CC[C@@]5(C)C(CC[C@]6(C)C5CC=C5[C@@H]7CC(C)(C)C[C@@H](O)[C@]7(C)CC[C@]56C)[C@@]4(C)CO)O[C@H](C(=O)O)[C@@H](O)[C@@H]3O)O[C@H](C(=O)O)[C@H](O)[C@@H]2O)[C@H](O)[C@H](O)[C@H]1O` (some centres undefined), for which the outcome was “inactive [at 9.29 µM]”.

On to `C=CC1(C)CC=C2C(CCC3C(C)(C(=O)O)CCCC23C)C1` (centres undefined), for which the Potency entry is “inactive”.

Take `NC(=O)c1ccc(F)c2c1C[C@@H](N(C1CCC1)C1CCC1)CO2`: the Potency entry is “inactive”.

Regarding `CC(C)=CCc1c(O)cc2oc3cc(C)cc(O)c3c2c1C`, the Potency entry was “inactive”.

Turning to `O=C(OCc1ccccc1O[C@@H]1O[C@H](CO)[C@@H](O)[C@H](O)[C@H]1O)C1(O)C=CCCC1O` (some centres undefined), the Potency result was “inactive”.

Take `NCCCCN(Cc1nc2ccccc2[nH]1)[C@H]1CCCc2cccnc21`: the Potency result is “inactive”.

As to `CCC(C)C(=O)O[C@H]1C[C@](C)(O)[C@]23OC(C)(C)[C@H](C[C@H](OC(=O)c4ccccc4)[C@]2(COC(C)=O)[C@H]1OC(=O)C(C)CC)[C@H]3OC(C)=O` (some centres undefined), the Potency entry was “inactive”.

On to `C[C@]1(O)CC[C@@H]2C(C(=O)O)=CO[C@@H](O[C@@H]3O[C@H](CO)[C@@H](O)[C@H](O)[C@H]3O)[C@@H]21`, for which the Potency entry is “inactive”.

Regarding `CC(=O)O[C@@H](C[C@@H]1C=C(C)C(=O)O1)[C@H](C)[C@H]1CCC2[C@@]3(C)CC[C@H](O[C@@H]4O[C@H](CO)[C@@H](O)[C@H](O)[C@H]4O[C@@H]4O[C@@H](C)[C@H](O)[C@@H](O)[C@H]4O)C(C)(C)C3CC[C@@]2(C)[C@@]12COC(=O)C2` (some centres undefined), the activity change, negative = cytotoxicity was -0.38% [at 9.29 µM] (inactive).

Regarding `CC1(C)C(=O)N2c3ccccc3C(O)(CC(C(=O)O)n3cnc4ccccc4c3=O)C2N1O` (centres undefined), the Potency entry was “inactive”.

For the compound `CCC1(O)CC2c3cc(OC)c(OC)cc3CCN2CC1CC(C)C` (centres undefined), the Potency entry is “inactive”.

Consider `C=C(C(=O)O)C1CC(OC(=O)CC(C)CC)C2(C)CCCC(=C)C2C1` (centres undefined), for which the Potency entry is “inactive”.

Regarding `CC(C)C[C@H](NC(=O)[C@@H]1O[C@H]1C(=O)O)C(=O)NCCCCN=C(N)N`, the Potency result was “inactive”.

As to `CC(C)(Oc1ccc(-c2nc3cc(Cl)ccc3s2)cc1)C(=O)O`, the Potency result is “inactive”.

As for `CCCCC(=O)N1c2ccccc2NC2=C(C(=O)CCC2)C1c1ccccc1Cl` (centres undefined), the Potency result was “inactive”.

`CC(C)C(O)(CO)CCO[C@@H]1O[C@H](CO[C@H]2OC[C@](O)(CO)[C@H]2O)[C@@H](O)[C@H](O)[C@H]1O` (some centres undefined): the Potency result was “inactive”.

With `CC1(C)CCC[C@@]2(C)[C@H]1[C@H](O)C=C(CO)[C@]2(O)CO`, the Potency entry was “inactive”.

`C=C1C[C@@]2(O)O[C@@]3(C[C@H]2C(C)C)[C@@H](C)CC[C@@H]13`: the Potency result is “inactive”.

Consider `C[C@H]1[C@H](C)CC[C@]2(C(=O)O)CC[C@]3(C)C(=CCC4[C@@]5(C)C[C@@H](O)[C@H](O)C(C)(C)C5CC[C@]43C)[C@H]12` (some centres undefined), for which the Potency result was “inactive”.

For `CC/C=C\C(O)C(O)C1=C(C)C(=O)C2(O1)C(=O)NC(OC)(C(=O)c1ccccc1)C2O` (centres undefined), the Potency result was “inactive”.

In the case of `CC(=O)O[C@@]1(C)[C@@H]2CC(=C(C)C)C(=O)C[C@@]2(C)CC[C@H]1OC(=O)C1(C)OC1C` (some centres undefined), the Potency entry was “inactive”.

With `COC(=O)C1=C[C@@H](O)[C@@H](O)[C@H](O[C@@H]2O[C@H](CO)[C@@H](O)[C@H](O)[C@H]2OC(=O)/C=C/c2ccccc2)C1`, the Potency entry was “inactive”.
